Of roughly 7,900 targets only a part is listed; those with a hit were picked by preference. About 0.6% of all pairs of compound and target were hits.
Columns and labels:
Experiment in all cases: log2 fold change, soluble protein after heating vs DMSO (PISA); higher = thermal stabilisation; K562 cells, 10 uM, 30 min; active = over 0.2 and 3.5 SD of the protein, either way, in both replicates (recomputed)
[1] = compound: C1=CC=C(C=C1)[C@H](COC2=CC3=C(C=C2)NC(=O)N3)NC(=O)C4=CC=CN(C4=O)CC5=CC(=C(C=C5)F)F
Method in brief: (§1)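 K562 cells at 2×10^6 cells/mL were exposed to 10 μM compound for 30 min, then aliquots were heated for 3 min across 48°C-58°C, pooled, and extracted in PBS containing 0.5% NP-40 at 4°C. The supernatant after 21,000xg for 90 min was taken as soluble protein and measured by TMTpro 16plex LC-MS/MS with channel sums equalised. Thermal stability is reported relative to control samples, with values from duplicates. Fold changes are given on a log2 scale.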

[2] = compound: CC1=C(SC2=C1C(=N[C@H](C3=NN=C(N32)C)CC(=O)N)C4=CC=C(C=C4)Cl)C
Method in brief: as §1

[3] = compound: CC1=C2C(=CC=C1)N=C(N(C2=O)C3=CC=CC=C3C)CN4C=NC5=C(N=CN=C54)N
Method in brief: as §1

[4] = compound: Cc1sc2c(c1C)C(c1ccc(Cl)cc1)=N[C@@H](CC(=O)OC(C)(C)C)c1nnc(C)n1-2
Method in brief: as §1

[5] = compound: c1ccc([C@@H]2C[C@H]2NC2CCNCC2)cc1
Method in brief: as §1

Measured: log2 fold change

DDB1 isoform 2 (UniProt Q16531)
inactive: [1] 0.028

EXOC2 (UniProt Q96KP1)
inactive: [1] -0.054 | [2] 0.025 | [3] 0.03 | [4] 0.033 | [5] 0.011

CYBA (UniProt P13498)
inactive: [1] 0.007 | [2] 0.034 | [3] -0.013 | [4] 0.027 | [5] 0.031

EXOC5 (UniProt O00471)
inactive: [1] -0.069 | [2] -0.006 | [3] 0.07 | [4] 0.066 | [5] -0.018

DYNC1LI2 (UniProt O43237)
inactive: [1] -0.04 | [2] -0.071 | [3] 0.035 | [4] -0.028 | [5] 0.013

FAF2 (UniProt Q96CS3)
inactive: [1] 0.002 | [2] 0.025 | [3] 0.067 | [4] -0.012 | [5] -0.017

EIF4G3 isoform 3 (UniProt O43432)
inactive: [1] -0.021 | [2] 0.021 | [3] 0.184 | [4] 0.038 | [5] -0.06

EIF4G1 isoform 8 (UniProt Q04637)
inactive: [1] -0.074 | [2] -0.016 | [3] -0.036 | [4] 0.135 | [5] -0.002

DENND10 (UniProt Q8TCE6)
inactive: [1] 0.035 | [2] 0.083 | [3] 0.103 | [4] 0.057 | [5] -0.008

DHPS (UniProt M0R1T2)
inactive: [1] -0.155

CTNNB1 (UniProt P35222)
inactive: [1] -0.039 | [2] 0.101 | [3] 0.312 | [4] -0.062 | [5] -0.149

EEF1G isoform 2 (UniProt P26641)
inactive: [1] -0.068 | [2] 0.005 | [3] -0.049 | [4] -0.001 | [5] -0.006

EDC4 (UniProt Q6P2E9)
inactive: [1] 0.02 | [2] -0.004 | [3] 0.075 | [4] 0.023 | [5] 0.024

EIF4E2 (UniProt O60573)
inactive: [1] -0.043 | [2] -0.01 | [3] -0.007 | [4] -0.06 | [5] 0.055

EIF4E isoform 2 (UniProt P06730)
UniProt P06730, sequence (P06730 whole entry, looked up): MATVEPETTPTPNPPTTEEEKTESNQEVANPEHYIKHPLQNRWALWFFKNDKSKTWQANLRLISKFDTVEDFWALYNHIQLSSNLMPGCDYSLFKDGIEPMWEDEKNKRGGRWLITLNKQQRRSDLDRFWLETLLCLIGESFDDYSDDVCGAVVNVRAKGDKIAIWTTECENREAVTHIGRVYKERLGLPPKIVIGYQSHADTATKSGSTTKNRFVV
inactive: [1] 0.029 | [2] -0.026 | [3] -0.002 | [4] -0.144 | [5] 0.009

CTU1 (UniProt Q7Z7A3)
inactive: [1] -0.061 | [2] 0.025 | [3] 0.052 | [4] -0.006 | [5] -0.051

DIP2A (UniProt Q14689)
UniProt Q14689, sequence (Q14689 whole entry, looked up): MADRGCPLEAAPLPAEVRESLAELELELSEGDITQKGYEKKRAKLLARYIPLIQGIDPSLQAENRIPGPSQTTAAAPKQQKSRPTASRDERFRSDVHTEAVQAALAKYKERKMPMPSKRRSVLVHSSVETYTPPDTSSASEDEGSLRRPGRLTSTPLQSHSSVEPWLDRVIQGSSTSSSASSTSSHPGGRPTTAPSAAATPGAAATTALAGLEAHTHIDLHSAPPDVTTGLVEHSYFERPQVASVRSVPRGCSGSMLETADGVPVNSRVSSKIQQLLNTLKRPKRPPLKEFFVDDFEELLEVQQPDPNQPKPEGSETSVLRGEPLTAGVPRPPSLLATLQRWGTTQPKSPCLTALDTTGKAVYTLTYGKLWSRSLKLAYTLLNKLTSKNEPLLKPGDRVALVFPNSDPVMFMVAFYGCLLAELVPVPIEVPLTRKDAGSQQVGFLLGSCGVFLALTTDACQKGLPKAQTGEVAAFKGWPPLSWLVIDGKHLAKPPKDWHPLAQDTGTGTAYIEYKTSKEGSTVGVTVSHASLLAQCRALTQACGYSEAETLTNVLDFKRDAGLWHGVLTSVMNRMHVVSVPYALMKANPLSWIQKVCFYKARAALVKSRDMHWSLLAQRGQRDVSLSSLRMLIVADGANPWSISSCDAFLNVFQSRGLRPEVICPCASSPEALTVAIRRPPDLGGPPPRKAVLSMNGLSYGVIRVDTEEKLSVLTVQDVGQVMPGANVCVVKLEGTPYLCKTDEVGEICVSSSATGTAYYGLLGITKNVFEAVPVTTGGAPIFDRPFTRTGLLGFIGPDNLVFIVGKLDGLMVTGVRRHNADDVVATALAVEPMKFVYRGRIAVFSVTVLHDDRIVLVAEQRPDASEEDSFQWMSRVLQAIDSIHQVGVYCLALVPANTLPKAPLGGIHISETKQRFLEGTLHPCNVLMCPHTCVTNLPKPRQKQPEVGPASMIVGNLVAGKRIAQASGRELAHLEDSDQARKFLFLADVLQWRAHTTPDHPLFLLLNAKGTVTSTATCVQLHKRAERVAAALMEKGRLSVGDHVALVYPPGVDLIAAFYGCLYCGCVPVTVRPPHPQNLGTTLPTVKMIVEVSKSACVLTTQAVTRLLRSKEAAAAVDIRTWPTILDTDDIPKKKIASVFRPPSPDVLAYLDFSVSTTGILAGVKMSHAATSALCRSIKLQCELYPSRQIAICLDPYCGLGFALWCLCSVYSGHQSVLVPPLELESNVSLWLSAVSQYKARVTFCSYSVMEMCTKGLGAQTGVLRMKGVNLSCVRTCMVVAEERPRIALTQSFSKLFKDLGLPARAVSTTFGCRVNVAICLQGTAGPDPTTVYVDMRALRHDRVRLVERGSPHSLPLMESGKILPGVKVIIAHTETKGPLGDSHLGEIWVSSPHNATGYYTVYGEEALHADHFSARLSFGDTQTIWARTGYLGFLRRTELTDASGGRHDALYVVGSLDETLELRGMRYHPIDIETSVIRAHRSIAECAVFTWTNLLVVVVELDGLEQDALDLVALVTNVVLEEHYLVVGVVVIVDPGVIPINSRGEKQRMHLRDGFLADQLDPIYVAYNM
inactive: [1] -0.03 | [2] 0.042 | [3] -0.149 | [4] 0.019 | [5] -0.078

EXOC8 (UniProt Q8IYI6)
inactive: [1] -0.004 | [2] 0.029 | [3] 0.03 | [4] 0.006 | [5] -0.051

CUX1 isoform 3 (UniProt P39880)
UniProt P39880, sequence (P39880 whole entry, looked up): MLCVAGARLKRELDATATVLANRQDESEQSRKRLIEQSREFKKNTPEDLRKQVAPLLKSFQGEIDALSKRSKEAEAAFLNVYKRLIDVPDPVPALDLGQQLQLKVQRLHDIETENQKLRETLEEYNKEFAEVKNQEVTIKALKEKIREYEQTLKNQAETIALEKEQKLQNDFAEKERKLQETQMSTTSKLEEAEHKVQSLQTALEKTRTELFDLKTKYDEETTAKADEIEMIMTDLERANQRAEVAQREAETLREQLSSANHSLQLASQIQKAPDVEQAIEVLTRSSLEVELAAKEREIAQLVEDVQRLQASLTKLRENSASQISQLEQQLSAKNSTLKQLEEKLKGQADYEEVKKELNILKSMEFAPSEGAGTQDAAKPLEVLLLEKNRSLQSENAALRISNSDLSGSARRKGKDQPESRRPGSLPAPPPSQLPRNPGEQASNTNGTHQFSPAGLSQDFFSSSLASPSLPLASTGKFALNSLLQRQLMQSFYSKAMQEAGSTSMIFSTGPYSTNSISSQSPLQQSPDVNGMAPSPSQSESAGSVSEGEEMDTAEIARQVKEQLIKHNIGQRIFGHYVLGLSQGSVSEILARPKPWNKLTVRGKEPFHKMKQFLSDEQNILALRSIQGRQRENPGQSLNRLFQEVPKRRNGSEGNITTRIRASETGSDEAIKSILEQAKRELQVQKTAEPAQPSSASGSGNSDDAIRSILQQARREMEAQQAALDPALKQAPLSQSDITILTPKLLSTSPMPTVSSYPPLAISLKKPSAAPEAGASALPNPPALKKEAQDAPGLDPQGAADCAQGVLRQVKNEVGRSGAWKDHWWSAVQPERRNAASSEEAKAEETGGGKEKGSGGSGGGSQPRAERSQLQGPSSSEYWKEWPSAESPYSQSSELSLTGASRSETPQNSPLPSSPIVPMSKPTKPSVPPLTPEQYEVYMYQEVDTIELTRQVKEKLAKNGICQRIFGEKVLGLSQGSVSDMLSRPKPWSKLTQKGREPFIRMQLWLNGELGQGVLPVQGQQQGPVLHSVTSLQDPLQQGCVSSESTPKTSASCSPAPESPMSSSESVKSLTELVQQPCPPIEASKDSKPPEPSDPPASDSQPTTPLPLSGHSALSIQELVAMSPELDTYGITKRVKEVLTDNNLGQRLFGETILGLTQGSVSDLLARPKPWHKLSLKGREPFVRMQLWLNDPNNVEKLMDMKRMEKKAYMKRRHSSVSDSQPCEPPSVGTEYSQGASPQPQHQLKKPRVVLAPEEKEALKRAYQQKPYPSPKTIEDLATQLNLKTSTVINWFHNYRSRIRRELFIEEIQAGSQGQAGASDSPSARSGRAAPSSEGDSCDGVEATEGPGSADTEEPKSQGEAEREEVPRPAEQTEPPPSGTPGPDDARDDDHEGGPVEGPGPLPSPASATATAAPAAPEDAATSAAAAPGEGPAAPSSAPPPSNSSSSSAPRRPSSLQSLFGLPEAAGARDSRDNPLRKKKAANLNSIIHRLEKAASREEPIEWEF
inactive: [1] 0 | [2] 0.025 | [3] 0.034 | [4] -0.009 | [5] 0.016

FAM3A (UniProt P98173)
inactive: [1] -0.01 | [2] -0.001 | [3] 0.038 | [4] -0.051 | [5] -0.014

DPH5 isoform 5 (UniProt Q9H2P9)
inactive: [1] -0.025 | [2] 0.054 | [3] 0.092 | [4] -0.009 | [5] 0

FAM160B1 (UniProt Q5W0V3)
UniProt Q5W0V3, sequence (Q5W0V3 whole entry, looked up): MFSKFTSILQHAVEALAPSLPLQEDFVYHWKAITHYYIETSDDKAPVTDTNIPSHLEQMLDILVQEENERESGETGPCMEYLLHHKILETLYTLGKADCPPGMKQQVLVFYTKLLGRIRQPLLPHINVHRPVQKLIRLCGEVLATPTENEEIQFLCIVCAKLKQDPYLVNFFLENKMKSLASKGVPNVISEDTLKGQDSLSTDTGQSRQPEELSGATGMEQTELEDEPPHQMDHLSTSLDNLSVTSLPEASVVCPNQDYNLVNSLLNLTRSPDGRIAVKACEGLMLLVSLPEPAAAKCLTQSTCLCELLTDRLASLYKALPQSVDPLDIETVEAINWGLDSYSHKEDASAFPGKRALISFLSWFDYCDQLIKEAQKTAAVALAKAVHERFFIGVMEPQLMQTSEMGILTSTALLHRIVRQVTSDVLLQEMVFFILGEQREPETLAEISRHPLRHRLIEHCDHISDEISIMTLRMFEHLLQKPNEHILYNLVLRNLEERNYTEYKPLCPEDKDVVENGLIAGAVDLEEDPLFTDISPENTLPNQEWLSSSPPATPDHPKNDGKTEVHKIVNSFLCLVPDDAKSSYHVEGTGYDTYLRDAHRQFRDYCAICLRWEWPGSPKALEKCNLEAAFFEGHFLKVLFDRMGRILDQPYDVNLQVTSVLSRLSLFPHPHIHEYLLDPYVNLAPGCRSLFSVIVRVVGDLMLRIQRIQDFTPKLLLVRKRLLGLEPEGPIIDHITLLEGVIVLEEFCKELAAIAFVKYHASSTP
inactive: [1] -0.005 | [2] 0.026 | [3] -0.01 | [4] -0.022 | [5] -0.041

DPP8 (UniProt Q6V1X1)
UniProt Q6V1X1, sequence (Q6V1X1 whole entry, looked up): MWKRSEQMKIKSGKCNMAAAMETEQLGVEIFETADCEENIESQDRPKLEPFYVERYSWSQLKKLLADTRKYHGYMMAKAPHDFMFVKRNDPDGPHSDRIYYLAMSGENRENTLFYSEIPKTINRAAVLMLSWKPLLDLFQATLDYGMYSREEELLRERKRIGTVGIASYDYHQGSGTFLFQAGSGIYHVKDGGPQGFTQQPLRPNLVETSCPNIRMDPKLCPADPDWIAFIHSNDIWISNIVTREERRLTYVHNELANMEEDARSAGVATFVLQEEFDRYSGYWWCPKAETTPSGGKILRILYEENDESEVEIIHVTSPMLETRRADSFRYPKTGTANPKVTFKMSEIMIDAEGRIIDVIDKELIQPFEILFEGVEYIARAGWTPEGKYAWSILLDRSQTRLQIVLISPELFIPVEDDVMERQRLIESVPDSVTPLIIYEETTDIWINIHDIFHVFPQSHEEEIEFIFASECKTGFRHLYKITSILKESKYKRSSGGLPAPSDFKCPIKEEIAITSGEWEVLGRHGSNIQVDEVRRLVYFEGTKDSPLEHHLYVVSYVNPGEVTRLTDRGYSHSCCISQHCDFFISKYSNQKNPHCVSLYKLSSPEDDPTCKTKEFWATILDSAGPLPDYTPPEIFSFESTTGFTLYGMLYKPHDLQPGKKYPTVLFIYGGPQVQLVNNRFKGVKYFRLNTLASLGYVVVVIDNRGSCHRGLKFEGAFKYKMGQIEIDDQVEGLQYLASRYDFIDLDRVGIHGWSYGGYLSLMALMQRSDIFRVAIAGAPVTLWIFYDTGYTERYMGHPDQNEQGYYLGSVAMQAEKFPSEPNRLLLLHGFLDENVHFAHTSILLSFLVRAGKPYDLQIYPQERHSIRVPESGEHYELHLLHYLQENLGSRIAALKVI
inactive: [1] -0.112 | [2] 0.029 | [3] 0.145 | [4] -0.033 | [5] 0.005

FAAP100 (UniProt Q0VG06)
inactive: [1] -0.243 | [2] 0.078 | [3] 0.017 | [4] -0.073 | [5] 0.067

DHCR24 (UniProt Q15392)
inactive: [1] 0.099 | [2] -0.035 | [3] 0.14 | [4] 0.036 | [5] -0.012
